Compound activity: PubChem BioAssay, National Center for Advancing Translational Sciences (NCATS)
In the library only some 21% were active in any assay of this set; here they are far more common.
Cycloheximide cs – affects cycloheximide protein synthesis inhibition readout, counter-screen | AID 2314 | cell reporter, cycloheximide protein synthesis inhibition counterscreen | max response, % | 12% of 300,000 active; in the data active = max response mostly above about 13%, no sharp cut-off; inactive = mostly below about 14%; note: read at 38.3 µM for the half of the compounds with a filed dose; 0% is about no effect
Pf growth 48h – inhibits P. falciparum growth in the first generation, 48 h. P. falciparum luciferase growth in erythrocytes, 48 h. Potency, µM (doses to about 28.7 µM), without a hit: at the highest dose activity change, negative = inhibition, usual class: inhibitors. 5.9% of 310,000 active; note: potency is the fitted concentration of half-maximal effect; % is set by controls: 0 for no effect and ±100 for the full control effect
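Here the parasites carry a stable luciferase gene and grow inside erythrocytes in Albumax-based RPMI medium with compound for one erythrocytic cycle. Activity is scored as loss of luminescent signal.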
Pf growth 96h – P. falciparum growth inhibition at 96 hours; P. falciparum luciferase reporter growth, 96 h; Potency, µM (highest dose often 28.7 µM), inactives show top-dose activity change, negative = inhibition, hits mostly inhibitors; 6.9% of 320,000 active; AID 504834; note: potency is the fitted concentration of half-maximal effect; % is set by controls: 0 for no effect and ±100 for the full control effect
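Parasite growth measured via integrated firefly luciferase reporter in P. falciparum. Infected erythrocytes at 2% hematocrit, 0.05% parasitemia final were treated 96 hours at 37 C under 5% CO2, and luminescence was read.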
Giardia FBPA inh – inhibitors of Giardia lamblia fructose-1,6-bisphosphate aldolase | purified Giardia FBPA | AID 2451 | A8B2U2 | Potency, µM (top dose mostly 59.6 µM), inactives show at the highest dose activity, negative = inhibition, usual class: inhibitors | 0.71% of 290,000 active; note: potency is the fitted concentration of half-maximal effect; % is set by controls: 0 for no effect and ±100 for the full control effect; nearly all actives have a fitted effect of over 55% in size
Target sequence (A8B2U2 whole entry, looked up): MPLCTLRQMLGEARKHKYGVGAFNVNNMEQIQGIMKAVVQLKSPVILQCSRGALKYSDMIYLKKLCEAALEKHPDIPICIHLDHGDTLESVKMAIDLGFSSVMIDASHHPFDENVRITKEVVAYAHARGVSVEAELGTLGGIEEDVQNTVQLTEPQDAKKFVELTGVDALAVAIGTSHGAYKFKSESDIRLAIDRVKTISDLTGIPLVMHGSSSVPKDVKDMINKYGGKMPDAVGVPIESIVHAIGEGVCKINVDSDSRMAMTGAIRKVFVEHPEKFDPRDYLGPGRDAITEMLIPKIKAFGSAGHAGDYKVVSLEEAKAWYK
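40 nM FBPA preincubated 10 min at RT with compound (up to 57.5 uM final), then substrate plus GAPDH/TPI/NAD/arsenate coupling and diaphorase/resazurin added. Fluorescence read after 20 min at RT, 525/598 nm.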
Shiga inhibitor – blocks Shiga toxin action in Vero cells | inhibition, % at 38.7 µM | 9.2% of 290,000 active | Vero cells, Shiga toxin protein synthesis inhibition reporter | AID 2315; in the data active = inhibition mostly above about 28%, no sharp cut-off; inactive = mostly below about 43%; note: 0% is about no effect
NS1 function inh – influenza NS1 inhibition; Potency, µM (doses to about 46.1 µM), without a hit: at the highest dose activity, positive = more growth; 0.4% of 270,000 active; calls by dose curve; note: potency is the fitted concentration of half-maximal effect; actives are rising curves; nearly all actives have a fitted effect of over 50% in size
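S. cerevisiae expressing influenza A NS1, grown in glucose, washed, then diluted 1:100 into pH 6.0 -URA galactose medium with 23 nl compound. Growth recovery read as OD600; NS1-free strain serves as control.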
Numbers without * were called inactive; [ ] = remark or other dose. Unless noted, calls come from the whole dose curve; as a rule, active = well fitted curve in the direction sought with a large enough effect; inconclusive = small, poorly fitted or top-dose-only effect, or another doubt; inactive = no such curve, though single readings can be large; an effect the other way counts as inactive or inconclusive.

Screening Cc1ccc(C)c(S(=O)(=O)N2CCN(C(=O)c3ccc(N4CCCC4)c([N+](=O)[O-])c3)CC2)c1 returned Cycloheximide cs 1, Pf growth 48h inconclusive, Pf growth 96h inconclusive, Giardia FBPA inh -5%, Shiga inhibitor -12 and NS1 function inh 12%.
O=C(C1CCCCN1S(=O)(=O)c1ccc(F)cc1)N1CCN(c2ccccc2F)CC1 (stereo not given) was read as Cycloheximide cs -3, Pf growth 48h -7%, Pf growth 96h 4.7µM*, Giardia FBPA inh 2%, Shiga inhibitor 15 and NS1 function inh -47%.
Screening COc1cccc(C(=O)Nc2ccncc2)c1OC returned Cycloheximide cs 1, Pf growth 48h 3%, Pf growth 96h -5%, Giardia FBPA inh -5% and NS1 function inh -5%.
For Cc1ccc(C(=O)Cn2nnc3ccccc32)cc1 the results were Cycloheximide cs 38*, Pf growth 48h 137%, Pf growth 96h 12µM*, Giardia FBPA inh 0%, Shiga inhibitor 66* and NS1 function inh 2%.
`c1nc(NC2CCCC2)c2[nH]cnc2n1` gave Cycloheximide cs -4, Pf growth 48h 57%, Pf growth 96h inconclusive, Giardia FBPA inh -10%, Shiga inhibitor -9 and NS1 function inh 3%.
CC(C)c1ccc(N=C2NN=C(c3cccs3)CS2)cc1 was read as Cycloheximide cs 41*, Pf growth 48h 59%, Pf growth 96h 42%, Giardia FBPA inh -3%, Shiga inhibitor 87* and NS1 function inh 15%.
Screening CCOC(=O)N1CCC(NC(=O)c2cc(S(=O)(=O)N3CCCCC3)ccc2F)CC1 returned Cycloheximide cs 8, Pf growth 48h inconclusive, Pf growth 96h inconclusive, Giardia FBPA inh 2% and Shiga inhibitor -10.
Cc1ccc(Nc2ncnc3c2nnn3Cc2ccccc2)cc1 was read as Cycloheximide cs 23*, Pf growth 48h 67%, Pf growth 96h -46%, Giardia FBPA inh 0%, Shiga inhibitor 49* and NS1 function inh -3%.
Cn1nnnc1Sc1ncnc2scc(-c3ccccc3)c12 was read as Cycloheximide cs 2, Pf growth 48h 12µM*, Pf growth 96h -3%, Giardia FBPA inh 8%, Shiga inhibitor 4 and NS1 function inh -8%.
CCOC(=O)c1c(CN2CCN(CCO)CC2)n(C)c2cc(Br)c(OC)cc12 was read as Cycloheximide cs -5, Pf growth 48h 10µM*, Pf growth 96h 36%, Giardia FBPA inh 8%, Shiga inhibitor -13 and NS1 function inh -3%.
For O=C(N/N=C/c1cccs1)C(=O)Nc1cccc(Cl)c1 the results were Cycloheximide cs 20*, Pf growth 48h 21%, Pf growth 96h 34%, Giardia FBPA inh 1% and Shiga inhibitor 55*.
Screening COc1cc(/C=N/NC(=O)c2cccnc2)ccc1OS(=O)(=O)c1ccc(C)cc1 returned Cycloheximide cs 6, Pf growth 48h 4%, Pf growth 96h 3%, Giardia FBPA inh 0%, Shiga inhibitor 1 and NS1 function inh 15%.
For Cc1nn(-c2ccccc2)c2c1C(c1cccnc1)N1C=C(S(=O)(=O)N3CCCCC3)C=CC1=N2 (stereo not given) the results were Cycloheximide cs -2, Pf growth 48h 1.9µM*, Pf growth 96h 53%, Giardia FBPA inh -17%, Shiga inhibitor 11 and NS1 function inh 16%.
N/C(=N\OC(=O)c1ccccc1Br)c1cccc([N+](=O)[O-])c1 was read as Cycloheximide cs 52*, Pf growth 96h 311%, Giardia FBPA inh -4%, Shiga inhibitor 118* and NS1 function inh -6%.
Screening CCCNC(=O)N1N=C(c2ccc(N)cc2)c2cc3c(cc2[C@H]1C)OCO3 returned Giardia FBPA inh 4%.
Screening Cc1ccc(CCNc2ccccc2)c[n+]1[O-] returned Cycloheximide cs 15*, Giardia FBPA inh -12%, Shiga inhibitor 11 and NS1 function inh 6%.
`COC(=O)[C@H]1C[C@@H](c2ccccc2)[C@H](C)C1(C)C` gave Pf growth 48h inconclusive and Pf growth 96h 18%.
For COc1cccc2[nH]c(=O)c(-c3ccccc3)cc12 the results were Cycloheximide cs 61*, Pf growth 48h -8%[0.00184 µM], Pf growth 96h 133%, Giardia FBPA inh -20%, Shiga inhibitor 120* and NS1 function inh -34%.
Screening Brc1ccc(Oc2nnnn2-c2ccccc2)cc1 returned Cycloheximide cs 8, Pf growth 96h 6%, Giardia FBPA inh 0%, Shiga inhibitor 27 and NS1 function inh -33%.
For O=c1oc2cc(N=Cc3ccc4c(c3)OCO4)ccc2c2ccccc12 the results were NS1 function inh 6%.
CNC(=O)[C@]1(C)C[C@H]1[C@H](NC(=O)[C@]1(C)C[C@H]1[C@H](NC(=O)OCc1ccccc1)c1ccccc1)c1ccccc1 was read as Giardia FBPA inh -5%.
Cc1ccc(OCC(=O)Nc2ccc(NC(=O)c3ccccc3)c(C)c2)cc1 was read as Cycloheximide cs -1, Pf growth 48h -10%, Pf growth 96h inconclusive, Shiga inhibitor 6 and NS1 function inh 12%.
Screening CSc1ncccc1C(=O)NC(C)CCc1ccccc1 (stereo not given) returned Cycloheximide cs 10, Pf growth 48h 8%, Pf growth 96h 2%, Giardia FBPA inh 3%, Shiga inhibitor 3 and NS1 function inh -6%.
O=C(NCc1ccccn1)C12CC3CC(CC(C3)C1)C2 was read as Cycloheximide cs -1, Pf growth 48h -16%, Pf growth 96h 45%, Giardia FBPA inh 2%, Shiga inhibitor -13 and NS1 function inh -4%.
CCOc1ccccc1NC(=O)CSc1nnc(-c2cccnc2)o1 was read as Pf growth 48h 22% and Pf growth 96h 80%.
Screening CC(C)CCC[C@@H](C)[C@H]1CC[C@H]2[C@@H]3CC=C4CC(O)CC[C@]4(C)[C@H]3CC[C@]12C (stereo not given in full) returned Cycloheximide cs 4, Giardia FBPA inh 2% and Shiga inhibitor 11.
`COc1ccc(S(=O)(=O)N2CCCCC2)cc1NC(=O)c1cnc(C)cn1` gave Pf growth 48h -12% and Pf growth 96h -12%.
`Nn1c(SCC(=O)Nc2ccccc2Br)nnc1-c1ccco1` gave Cycloheximide cs -8, Pf growth 48h -10%, Pf growth 96h -5%, Giardia FBPA inh 2%, Shiga inhibitor -14 and NS1 function inh 7%.
`CCOc1ccc(NC(=O)CN(C)C(=O)c2csc3c2CCCC3)cc1OCC` gave Pf growth 48h 13µM* and Pf growth 96h inconclusive.
For Cc1ccccc1CSCC(=O)NCc1ccco1 the results were Cycloheximide cs 21, Pf growth 48h 11%, Pf growth 96h 26%, Giardia FBPA inh -3%, Shiga inhibitor 36* and NS1 function inh -6%.
